Sampled rows, rich in hits. Any-hit rate of the full collection: about 4.1%.
Gli-Sufu antag – blocks Gli-Sufu signaling in a luciferase reporter; actives 0.74% (n = 340,000); inhibition, % at 5 µM; Sufu-KO-LIGHT fibroblasts, Gli luciferase reporter luminescence;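 active = inhibition above about 55%, limit read from the data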
aSyn UTR inh – MLPCN primary screen, SNCA 5' untranslated region | actives 0.82% (n = 300,000) | inhibition, % (tested at 7.5 µM) | AID 1813 | alpha-synuclein 5'UTR reporter, inhibitor activity; in the data active = inhibition above about 60%; inconclusive = no clear call, values can overlap the other calls;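 note: H4 neuroglioblastoma cells stably carrying SNCA 5'UTR luciferase fusion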
697 NFkB inh – lowers PMA/ionomycin-induced NF-kB signal in 697 B cells; AID 435022; inhibition, % at 4 µM; actives 0.33% (n = 330,000); 697 B-cell NF-kB luciferase reporter, 16 h; in the data active = inhibition above about 35%
KLF5 inh – inhibitors of KLF5 expression. inhibition, % at 5 µM. AID 1700. DLD-1 KLF5 promoter-luciferase reporter, luminescence. actives 0.23% (n = 290,000);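 active = inhibition above a per-plate limit of that plate's mean compound inhibition plus 3 SD, cut at about 60% in these data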;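 note: higher means less KLF5 promoter-driven luciferase light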
Mdm2-MdmX inh – inhibitors of human Mdm2/MdmX interaction. O15151+Q00987. actives 3% (n = 330,000). inhibition, % at 8 µM. AID 485346. SaOS-2 split-luciferase Mdm2/MdmX complementation, luminescence;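 active = inhibition of at least 50% at 8 µM in the primary screen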
Target sequence (O15151 whole entry, looked up): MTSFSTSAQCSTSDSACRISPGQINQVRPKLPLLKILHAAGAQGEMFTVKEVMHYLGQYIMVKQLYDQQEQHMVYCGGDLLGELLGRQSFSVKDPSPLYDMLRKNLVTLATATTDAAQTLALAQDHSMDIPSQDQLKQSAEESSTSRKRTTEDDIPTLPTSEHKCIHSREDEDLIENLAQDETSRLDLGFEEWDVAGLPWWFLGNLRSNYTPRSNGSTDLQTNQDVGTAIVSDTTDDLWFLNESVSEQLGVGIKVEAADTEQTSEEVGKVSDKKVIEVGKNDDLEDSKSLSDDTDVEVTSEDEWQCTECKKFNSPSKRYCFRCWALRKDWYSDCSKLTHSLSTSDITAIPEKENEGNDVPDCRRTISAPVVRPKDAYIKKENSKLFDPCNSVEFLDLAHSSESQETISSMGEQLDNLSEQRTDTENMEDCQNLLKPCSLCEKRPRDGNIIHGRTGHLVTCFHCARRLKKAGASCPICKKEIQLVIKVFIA
Target sequence (Q00987 whole entry, looked up): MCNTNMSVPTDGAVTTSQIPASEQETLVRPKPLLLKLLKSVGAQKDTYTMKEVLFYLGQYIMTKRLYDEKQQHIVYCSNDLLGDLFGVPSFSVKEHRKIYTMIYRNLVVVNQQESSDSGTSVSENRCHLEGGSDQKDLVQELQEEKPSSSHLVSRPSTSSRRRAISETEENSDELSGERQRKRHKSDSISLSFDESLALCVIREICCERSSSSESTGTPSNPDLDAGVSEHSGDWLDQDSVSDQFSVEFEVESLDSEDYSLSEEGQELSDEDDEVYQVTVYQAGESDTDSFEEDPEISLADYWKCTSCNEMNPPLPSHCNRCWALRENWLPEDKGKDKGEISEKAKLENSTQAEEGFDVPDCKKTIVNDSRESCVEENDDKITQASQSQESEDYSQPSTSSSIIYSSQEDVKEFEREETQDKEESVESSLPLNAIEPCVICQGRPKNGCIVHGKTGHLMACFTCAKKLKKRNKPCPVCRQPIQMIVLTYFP
Jurkat NFkB inh – lowers PMA/ionomycin-induced NF-kB signal in Jurkat cells. PMA/ionomycin-induced NF-kB luciferase reporter, luminescence. inhibition, % at 4 µM. actives 0.53% (n = 330,000). AID 435003; in the data active = inhibition above about 50%
Mdm2 MdmX conf – human Mdm2/MdmX binding inhibition, confirmed | inhibition, % at 8 µM | actives 55% (n = 10,000) | AID 489028 | shares compounds with Mdm2-MdmX inh | luminescent assay; in the data active = inhibition above about 40%
FLuc counter – full-length luciferase inhibition in Mdm2/MdmX counter-screen; AID 504607; shares compounds with Mdm2-MdmX inh; actives 77% (n = 6,200); inhibition, % at 8 µM; SaOS-2 full-length luciferase counterscreen, luminescence;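 active = mean inhibition at 8 µM reaching about 37%, which flags the compound as non-specific, limit read from the data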;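 note: p53-null SaOS-2 cells with luciferase driven by a doxycycline-inducible promoter; compound on cells about two nights before reading with doxycycline added after day one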
Large screens that a line does not name were inactive (follow-up assays come after a bar, where shown).

O=C1CN(C(=O)c2ccccc2)C(c2ccccc2)c2cc(F)ccc2N1 (stereo not given)	none
CC1CCc2nc(N)c(C#N)c(-c3cccnc3)c2C1 (stereo not given)	Mdm2-MdmX inh 84.3 | Mdm2 MdmX conf 78.5 | FLuc counter inactive
COc1ccc(C)cc1S(=O)(=O)n1cnc(C)c1	none
Nc1nsc2ccccc12	Mdm2-MdmX inh 61.2 | Mdm2 MdmX conf inactive
COc1ccc(NC(=O)CNC(=O)c2sc3ccccc3c2Cl)c(OC)c1	Mdm2-MdmX inh 77 (no result: aSyn UTR inh, KLF5 inh) | Mdm2 MdmX conf inactive
COC(=O)c1cccc(N(CC(=O)NC2CCCCC2)C(=O)CNC(=O)c2cccs2)c1	none
Cc1cc(N2CCN(C)CC2)nc2ccc(NC(=O)c3ccc4c(c3)OCO4)cc12	Mdm2-MdmX inh 54.7 (no result: aSyn UTR inh) | Mdm2 MdmX conf inactive
CCCNc1nc2ccccc2n2c(C)nnc12	Mdm2-MdmX inh 58 | Mdm2 MdmX conf inactive
CC(Oc1ccccc1)C(=O)Nc1nc(-c2ccncc2)cs1 (stereo not given)	none (no result: aSyn UTR inh, KLF5 inh)
COc1cc(-c2nnc(SCC(=O)N3c4ccccc4Sc4ccccc43)o2)cc(OC)c1OC	none
Cc1ccc(NC(=S)/N=C(\N)Nc2nc(C)c3cc(C)ccc3n2)c(C)c1	Mdm2-MdmX inh 71.9 | Mdm2 MdmX conf 41.4 | FLuc counter 79.4
CC(C)Cc1nnc(NC(=O)CN2C(=O)NC3(CC(C)CC(C)(C)C3)C2=O)s1 (stereo not given)	none (no result: KLF5 inh)
COc1ccc2nc3cc(Cl)ccc3c(Nc3cc(C(C)C)c(O)cc3C)c2c1	Mdm2-MdmX inh 94.3 | Mdm2 MdmX conf 64.0 | FLuc counter 64.1
O=C(CS(=O)(=O)Cc1ccccc1)Nc1nc2c(s1)CCCC2	none
O=C(C#Cc1ccccc1)c1cccc([N+](=O)[O-])c1	Mdm2-MdmX inh 88 | Mdm2 MdmX conf inactive
CC[C@@H]1[C@H]2CCCC(=O)N3CC[C@@H](C[C@@H]1OC(=O)Nc1ccccc1)[C@@H]23	none
CC(=O)c1ccc(Sc2nnnn2-c2ccccc2)c([N+](=O)[O-])c1	Mdm2-MdmX inh 85 | Mdm2 MdmX conf 58 | FLuc counter inactive
COc1cc(C(=O)OC(C)C(=O)Nc2ccc3c(c2)OCO3)ccc1OCc1c(C)noc1C (stereo not given)	none
Cc1noc(C)c1COC(=O)c1csc2c1CCC(C)C2 (stereo not given)	none (no result: aSyn UTR inh, KLF5 inh)
CC1CC(C)CN(CCCNC(=O)CN2C(=O)CSc3ccc(S(=O)(=O)N4CCCCC4)cc32)C1 (stereo not given)	none
CCCN(c1ccc(OCC)cc1)c1ncnc2nc[nH]c12	none
O=C(Nc1ccc(NC(=O)c2ccc(Cl)cc2Cl)cc1)c1cccs1	Mdm2-MdmX inh 72 | Mdm2 MdmX conf inactive
O=C(NNC(=O)c1ccccc1OCc1ccc(F)cc1)c1ccccc1O	aSyn UTR inh 68, Mdm2-MdmX inh 69 | Mdm2 MdmX conf 73 | FLuc counter inactive
COc1ccc(Cl)cc1NC(=O)NCC1CCN(Cc2cc(C)ccc2C)CC1	Mdm2-MdmX inh 58 | Mdm2 MdmX conf inactive
Cc1ccc(S(=O)(=O)Nc2cc3c4c(c2)CCN4C(=O)CC3)cc1	none (no result: KLF5 inh)
CC(C)OP(=O)(Nc1cccc2ccccc12)OC(C)C	none
O=C(NCc1ccccc1)c1cc[n+](CC(=O)c2cccs2)cc1	none
COc1ccc(C(=O)Nc2ccc(-c3nnn(CC(=O)NCc4ccco4)n3)cc2)cc1	Mdm2-MdmX inh 68 | Mdm2 MdmX conf inactive
Cc1ccc(C(=O)NNC(=O)C2CCN(c3nccc(C)n3)CC2)cc1	none
COc1ccc(C(=O)N2CCN(c3ccccn3)CC2)cc1[N+](=O)[O-]	none
C/C(=N/NC(=O)c1ccc(C)s1)c1cccc(NC(=O)COc2ccc(Cl)cc2Cl)c1	none
CC(C(=O)NCc1ccco1)n1ccc2cc(S(=O)(=O)N3CCCCC3)ccc21 (stereo not given)	none
O=C(COC(=O)c1cnccn1)Nc1cc(S(=O)(=O)N2CCOCC2)ccc1Cl	none (no result: aSyn UTR inh, KLF5 inh)
COc1ccc(-c2cc(C(F)(F)F)nc(SCC(=O)Nc3ccc4c(c3)OCO4)n2)cc1	none
C/C(=N/NC(=O)CCC(=O)Nc1ccc(Br)cc1)c1ccc(Br)cc1	Mdm2-MdmX inh 50.6 | Mdm2 MdmX conf inactive
C[C@H](CO)N1C[C@H](C)[C@@H](CN(C)S(=O)(=O)c2ccc(F)cc2)Oc2ccc(NC(=O)Nc3ccc(C(F)(F)F)cc3)cc2C1=O	Mdm2-MdmX inh 75 (no result: aSyn UTR inh, KLF5 inh) | Mdm2 MdmX conf inactive
CN(C)S(=O)(=O)c1cccc(NC(=O)CSc2cccc3cccnc23)c1	Mdm2-MdmX inh 97 | Mdm2 MdmX conf 49 | FLuc counter inactive
CCC(C)[C@H]1CNC(=S)N1CCc1cccc2ccccc12 (stereo not given in full)	none (no result: KLF5 inh)
CCOC(=S)SCC(=O)Nc1nc(-c2ccccc2)cs1	Mdm2-MdmX inh 60.2 | Mdm2 MdmX conf 56.7 | FLuc counter 100.2
O=C(Nc1ccc(Cl)cn1)c1cccc2ccccc12	Mdm2-MdmX inh 52 | Mdm2 MdmX conf 42 | FLuc counter 71
CCOC(=O)c1c(NC(=O)c2cc(-c3ccc(O)cc3)on2)sc(C(C)=O)c1C	Mdm2-MdmX inh 69.8 | Mdm2 MdmX conf inactive
COc1ccc(NC(=O)c2sc3ncnc(N4CCN(c5ccccn5)CC4)c3c2C)cc1Cl	Mdm2-MdmX inh 57 | Mdm2 MdmX conf inactive
c1ccc2c(NCCc3c[nH]c4ccccc34)c3ccccc3nc2c1	Mdm2-MdmX inh 100 | Mdm2 MdmX conf 60 | FLuc counter 55
Cc1cc(=O)oc2cc(Oc3ccc([N+](=O)[O-])cc3[N+](=O)[O-])ccc12	Mdm2-MdmX inh 60 | Mdm2 MdmX conf 65 | FLuc counter 52
Cc1cnc(NC(=O)CN2CCN(c3ccccn3)CC2)s1	Mdm2-MdmX inh 67 | Mdm2 MdmX conf 63 | FLuc counter 64
O=C(c1ccccc1)c1ccc(Oc2ccc([N+](=O)[O-])cc2[N+](=O)[O-])cc1	none (no result: aSyn UTR inh, 697 NFkB inh, KLF5 inh, Mdm2-MdmX inh, Jurkat NFkB inh)
CCN1/C(=C/C=C/C=C/c2sc3ccccc3[n+]2CC)Sc2ccccc21	aSyn UTR inh 126, Mdm2-MdmX inh 91 (no result: Gli-Sufu antag) | Mdm2 MdmX conf 82 | FLuc counter 44
CC1CCN(CCCNC(=O)c2ccc3c(Cl)c4c(nc3c2)CCCC4)CC1	Mdm2-MdmX inh 79.0 | Mdm2 MdmX conf 68.4 | FLuc counter inactive
CCOc1ncccc1C(=O)OC(C)C(=O)Nc1ccc(Cl)cn1 (stereo not given)	none (no result: aSyn UTR inh, KLF5 inh)
CN(C)S(=O)(=O)c1ccc(-c2csc(N/N=C/c3ccco3)n2)cc1	Mdm2-MdmX inh 72 | Mdm2 MdmX conf inactive
COc1cc(NC(=O)c2ccc(C)cc2)ccc1NC(=O)c1cc2ccccc2o1	Mdm2-MdmX inh 57 | Mdm2 MdmX conf inactive | FLuc counter 90
Cc1ccc2cc(/C=N/NC(=O)[C@H]3C[C@@H]3c3ccccc3)c(Cl)nc2c1	none
CCN1CCN(Cc2ccc(NC(=O)c3cc(NC(=O)c4cnn(-c5ccccc5)c4N)cc(OC)c3)cc2C(F)(F)F)CC1	Mdm2-MdmX inh 53.0 (no result: KLF5 inh) | Mdm2 MdmX conf inactive

Source: PubChem (several laboratories)
